Shown are actives, neighbours in structure and some others; about 12% of the full set was active somewhere.
JMJD2A Tudor inh: inhibitors of human JMJD2A Tudor domain. O75164. AlphaScreen JMJD2A-Tudor / H3K4me3 peptide binding. Potency, µM (highest dose often 114 µM), for the others: at the top dose activity change, negative = inhibition, most hits filed as inhibitors. 390,000 compounds, 4.4% hits; also: % is scaled to controls: 0 for no effect and ±100 for the full control effect; nearly all actives have a fitted effect of over 50% in size
Sfp PPTase inh: inhibitors of Bacillus subtilis Sfp phosphopantetheinyl transferase | Q9F4F7 | Biochemical Sfp PPTase activity, qHTS | Potency, µM, for the others: largest response in the series, negative = inhibition, hits mostly inhibitors | 310,000 compounds, 3.5% hits;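 also: the enzyme is Sfp with the accession as filed and its product quenches rhodamine fluorescence; 0% = enzyme reaction without inhibitor and -100% = no enzyme wells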
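After 15 min at room temperature with compound, 15 nM Sfp received 5 uM rhodamine-CoA plus 12.5 uM BHQ-2-ybbR (50 mM Hepes pH 7.6, 10 mM MgCl2). Rate came from the fluorescence difference over 30 min, ex 525/em 598 nm.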
HP1b binding inh: blocks HP1-beta chromodomain binding to methylated histone tails; AlphaScreen HP1-beta / biotin-H3K9me3 peptide binding; 390,000 compounds, 0.56% hits; P83916; Potency, µM (doses to about 114 µM), without a hit: at the top dose activity change, negative = inhibition, actives largely listed as inhibitors; also: nearly all actives have a fitted effect of over 70% in size
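AlphaScreen: HP1-beta (50 nM) preformed 30 min with biotin-H3(1-18)K9me3 peptide (50 nM) in PBS pH 7.4, 0.01% Tween-20. Compound added for 30 min at RT, then streptavidin donor/nickel chelate acceptor beads (10 ug/mL) for 30 min.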
G9a inh: inhibitors of human histone lysine methyltransferase G9a; G9a H3K9 monomethylation, AlphaScreen, 2 h; Potency, µM (doses to about 102 µM), for inactives: at the top dose activity, negative = inhibition, most hits filed as inhibitors; Q96KQ7; 350,000 compounds, 8.8% hits; AID 504332; also: % is scaled to controls: 0 for no effect and ±100 for the full control effect; nearly all actives have a fitted effect of over 75% in size
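Compounds were preincubated with 20 nM G9a for 15 min, after which biotinylated H3K9 peptide (500 nM) and SAM (20 uM) started a 2 h room-temperature reaction. Monomethylated product was quantified by antibody-based AlphaScreen chemiluminescence.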
BAZ2B inh: inhibitors of human BAZ2B bromodomain | Potency, µM (titrated, usually from 114 µM), for the others: at the top dose activity change, negative = inhibition, actives largely listed as inhibitors | 360,000 compounds, 4.4% hits | AlphaScreen BAZ2B-H3K14Ac peptide displacement; also: % is scaled to controls: 0 for no effect and ±100 for the full control effect; nearly all actives have a fitted effect of over 60% in size
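AlphaScreen luminescence quantifies BAZ2B engagement of H3K14Ac peptide; the protein and biotinylated peptide are both at 50 nM final, buffer PBS pH 7.4 with 0.01% Tween-20, all steps at room temperature.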
L3MBTL1 inh-1: inhibitors of human L3MBTL1 | Potency, µM (series often up to 57.1 µM), for the others: top-dose activity, negative = inhibition, hits mostly inhibitors | AID 485360 | AlphaScreen L3MBTL1–H3K9me1 peptide binding | 230,000 compounds, 0.66% hits; also: % is scaled to controls: 0 for no effect and ±100 for the full control effect; nearly all actives have a fitted effect of over 60% in size
Target sequence (Q9Y468 whole entry, looked up): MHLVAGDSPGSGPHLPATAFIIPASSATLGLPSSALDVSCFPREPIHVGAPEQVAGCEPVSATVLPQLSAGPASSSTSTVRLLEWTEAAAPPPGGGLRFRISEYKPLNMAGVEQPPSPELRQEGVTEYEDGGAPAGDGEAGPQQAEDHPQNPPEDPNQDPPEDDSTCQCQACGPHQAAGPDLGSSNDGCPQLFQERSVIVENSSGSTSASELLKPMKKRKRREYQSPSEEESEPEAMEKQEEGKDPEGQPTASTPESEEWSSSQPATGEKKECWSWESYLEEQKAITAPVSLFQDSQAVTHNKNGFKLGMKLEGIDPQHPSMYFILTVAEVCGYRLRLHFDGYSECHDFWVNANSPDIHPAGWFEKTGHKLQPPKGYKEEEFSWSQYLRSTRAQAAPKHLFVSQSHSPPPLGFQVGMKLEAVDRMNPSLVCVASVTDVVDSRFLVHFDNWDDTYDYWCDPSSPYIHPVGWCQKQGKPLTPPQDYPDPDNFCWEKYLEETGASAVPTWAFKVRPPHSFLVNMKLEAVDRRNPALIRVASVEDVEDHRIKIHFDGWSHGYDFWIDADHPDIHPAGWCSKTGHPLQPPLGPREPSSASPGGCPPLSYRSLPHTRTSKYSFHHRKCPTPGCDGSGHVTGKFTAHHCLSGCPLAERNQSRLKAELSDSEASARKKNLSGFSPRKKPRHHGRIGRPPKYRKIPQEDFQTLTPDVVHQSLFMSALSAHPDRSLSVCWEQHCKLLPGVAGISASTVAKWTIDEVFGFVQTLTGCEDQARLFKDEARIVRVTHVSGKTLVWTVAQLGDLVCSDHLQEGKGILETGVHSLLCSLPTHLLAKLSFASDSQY
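AlphaScreen proximity signal between nickel-chelate acceptor and streptavidin donor beads (final 10 ug/mL) reports binding of 50 nM L3MBTL1 to 75 nM biotin-H3 K9me1 peptide; complex incubated with compounds 30 min at room temperature; cefsulodin titration as control.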
L3MBTL1 inh-2: validation of human L3MBTL1 methyl-lysine binding inhibitors; L3MBTL1 methyl-lysine binding inhibition, biochemical qHTS; shares compounds with L3MBTL1 inh-1; Potency, µM, most hits filed as inhibitors; 500 compounds, 91% hits; also: nearly all actives have a fitted effect of over 70% in size
L3MBTL1 ctr: AlphaScreen signal inhibition, L3MBTL1 hit counter-screen | 500 tested, under 10 active | AlphaScreen counterscreen, signal inhibition | shares compounds with L3MBTL1 inh-1 | Potency, µM (series often up to 57.1 µM), for inactives: at the highest dose activity change, negative = inhibition, most hits filed as inhibitors; also: 0% is about no effect
Numbers without * were called inactive; ? = inconclusive; / = not tested or not shown; ! = not confirmed by another sample; [ ] = another dose, or the depositor's remark. Calls follow the shape of the dose curve; as a rule, active = well fitted curve in the direction sought with a large enough effect; inconclusive = small, poorly fitted or top-dose-only effect, or another doubt; inactive = no such curve, though single readings can be large; an effect the other way counts as inactive or inconclusive. Potency is read from the fitted curve at half-maximal effect.

SMILES | JMJD2A Tudor inh | Sfp PPTase inh | HP1b binding inh | G9a inh | BAZ2B inh | L3MBTL1 inh-1 | L3MBTL1 inh-2 | L3MBTL1 ctr
CC(C)c1ccc(Nc2ncnc3c2nc2n3CCCC2)cc1 | -12% | / | 46% | -4%[59 µM] | -2% | / | / | /
Cc1cccc(NC(=O)CN2C(=O)C3(SCC(=O)N3c3ccccc3)c3ccccc32)c1 (stereo not drawn) | -27% | / | -2% | -21%[59 µM] | 1%[57.1 µM] | / | / | /
O=S(=O)(c1ccccc1)N1CC=C(c2ccccc2)CC1 | 3% | -4% | 58% | -3% | -1% | 7% | / | /
C=C(C)CCOC(=O)C(CC(=O)O)NCc1ccco1 (stereo not drawn) | 35µM* | ? | -18% | 11µM* | 35µM* | 28µM* | 9.5* | 14%
Cc1cccc(N(C)S(=O)(=O)c2nnc(NC(=O)C3CCCCC3)s2)c1 | 313% | / | 356% | 318%[59 µM] | 386% | 2% | / | /
O=C(c1ccc(COc2ccccc2Br)cc1)N1CCCCC1 | 79% | -23% | 88% | 4%[59 µM] | 17% | / | / | /
CCOC(=O)CCCNC(=O)N1CCc2nc(-c3ccccc3)c3c(c2C1)CO[C@@H](C)C3 | / | 12% | / | / | / | / | / | /
COc1cccc(N(CC(=O)NCCSCc2ccco2)S(=O)(=O)c2ccccc2)c1 | -28% | -7% | -4% | -14% | ? | / | / | /
COc1ccc(-c2cc(C(F)(F)F)nc(NCc3ccccc3)n2)cc1 | 115% | / | 205% | 187%[59 µM] | 175% | / | / | /
CCn1c2ccccc2c2cc(N=C3SC(CC(=O)Nc4ccccc4OC)C(=O)N3CCOC)ccc21 (stereo not drawn) | ? | 21% | -8% | -20%[59 µM] | -34% | 28µM* | 7.5* | ?
CC(O)(CS(=O)(=O)Cc1ccccc1)c1ccc(Cl)cc1 (stereo not drawn) | 2% | 1% | 35% | -31% | -30% | / | / | /
CCc1ccc(NC(=O)c2cc3c([nH]c2=O)CC(C)(C)CC3=O)cc1 | -14% | / | 20% | 8%[59 µM] | -10% | / | / | /
O=C(COC(=O)CNC(=O)c1ccccc1)Nc1cc(C(F)(F)F)ccc1Cl | -14% | / | / | / | / | / | / | /
CC(C)CCC(CCN1CCCC1)c1ccc2c(c1)OCO2 (stereo not drawn) | 1.4µM* | -21% | ? | -4% | -35% | 28µM* | 21* | 7%
Cc1ccc(C)c(NC(=O)CN(C)C(=O)c2cccc(-n3cccc3)c2)c1 | 16µM* | / | 45µM* | 40µM* | 25µM* | 8.9µM* | 2.7* | ?
Cc1cc(C)c2nc(N3C(=O)C(O)=C(C(=O)c4ccco4)C3c3cccc(O)c3)sc2c1 (stereo not drawn) | ? | / | -9% | -48%[2.33 µM] | ? | 32µM* | 24* | 0%
CC(=O)Nc1ccc(C(=O)CSc2nnc3cc(C)c4ccccc4n23)cc1 | 7% | / | 47% | -1%[59 µM] | -1% | / | / | /
Cc1cccc(N2CCN(C(=O)C3CCN(S(=O)(=O)c4cn(C)cn4)CC3)CC2)c1C | -11% | / | 14% | 11%[59 µM] | -17% | / | / | /
O=C(O)c1cccc(-n2cccc2/C=C2/NC(=O)N(Cc3ccccc3F)C2=O)c1 | -17%[11.4 µM] | 50µM* | -26% | 45µM* | 50µM* | 32µM* | 6* | 9%
CC(=O)OCC1=C(C(=O)O)N2C(=O)[C@@H](NC(=O)CSc3ccncc3)[C@H]2SC1 | 18µM* | / | ? | 16µM*! | 45µM* | 16µM* | 3* | 7%
COc1cccc(-n2c(-c3ccco3)nc3c(cnn3-c3ccccc3C)c2=O)c1 | ? | / | 20% | -3%[59 µM] | / | / | / | /
CCCCc1nnc(NC(=O)CN2C(=O)c3ccccc3C2=O)s1 | -1% | -8% | 19% | -34% | -37% | -3%[11.4 µM] | / | /
O=C(/C=C/c1ccco1)NCC1OCCc2ccccc21 (stereo not drawn) | 50µM* | 22µM* | 32µM* | 5%[12.7 µM] | 45µM* | 22µM* | 6* | 1%
CCOC(=O)N1CCN(c2c(F)cc3[nH]c(=S)[nH]c3c2Br)CC1 | -22% | ? | 6% | ? | -4% | -18%[11.4 µM] | / | /
Cc1ccc2nc(-c3ccc(O)c(O)c3)cn2c1 | 22µM* | 56µM* | ? | / | 50µM* | 32µM* | 5.3* | -1%
SMILES | JMJD2A Tudor inh | Sfp PPTase inh | HP1b binding inh | G9a inh | BAZ2B inh | L3MBTL1 inh-1 | L3MBTL1 inh-2 | L3MBTL1 ctr
Cc1c(C(=O)OCCOC(C)C)[nH]c2c1C(=O)CC(c1ccco1)C2 (stereo not drawn) | ? | ? | -16% | 45µM* | 50µM* | 25µM* | 24* | -2%
CN(C)C(CNC(=O)c1cc(-c2ccco2)nc2ccccc12)c1ccccc1 (stereo not drawn) | ? | / | -12%[57 µM] | / | / | 7.9µM* | 2.7* | -6%
CNc1oc(-c2cccs2)nc1S(=O)(=O)c1ccccc1 | -18% | 19% | 13% | ? | -32% | -3% | / | /
COc1cc(/C=N/Nc2ccc([N+](=O)[O-])cc2S(=O)(=O)N2CCOCC2)cc(OC)c1OC | 8% | 16% | 51% | ? | 0% | 11% | / | /
CN(C)c1ccc(-c2nn3c(-c4ccc(Cl)cc4)nnc3s2)cc1 | -22% | -5% | 56% | -34% | 14% | -9% | / | /
O=C(Nc1ccc2nc(-c3ccco3)c(-c3ccco3)nc2c1)NC1CC1 | 20µM* | 5µM* | 35µM* | ? | 11µM* | 4µM* | 2.4* | -18%
O=C(CN1CCCCCCC1)Nc1ccc(Cl)cc1Cl | 52% | 11% | 90% | 121% | / | 24% | / | /
O=S(=O)(c1cccc(O)c1)N1CCN(S(=O)(=O)c2c(F)cccc2F)CC1 | -21% | / | / | / | / | / | / | /
CCCC[N+](C)(C)CCC(=O)NC(C)(C)CS(=O)(=O)[O-] | 56µM* | -4% | ? | ? | 50µM* | 20µM* | 21* | -1%
O=C(O)c1cc(C(=O)O)cc(-c2ccc(/C=c3/sc4nc5ccccc5n4c3=O)o2)c1 | 22µM* | 7.1µM* | 16µM* | 2µM* | 20µM* | 1.8µM* | 3.4* | -5%
O=C(CSc1nnc(C2COc3ccccc3O2)o1)Nc1nccs1 (stereo not drawn) | 79µM* | -3% | 48% | 0% | 40µM* | 22µM* | ? | 13%
O=C1NC(=Nc2ccc(Cl)cc2)/C(=C/c2ccco2)S1 | 11µM* | 50µM* | -1% | 3.2µM* | 50µM* | 25µM* | 8.4* | 5%
COC(=O)c1ccc(NC(=O)CN(c2cccc(C(F)(F)F)c2)S(C)(=O)=O)cc1 | -6% | / | 60% | 7%[59 µM] | -13% | / | / | /
O=c1oc2ccccc2c(O)c1C=NCc1ccccn1 | -12% | 15% | 44% | 46%[59 µM] | ? | 16µM* | 21* | 25%
CCN1CCC(N(Cc2ccc3c(c2)OCO3)C(=O)Nc2cc(Cl)ccc2C(=O)OC)CC1 | -27% | / | -2% | 0%[59 µM] | -26% | / | / | /
